# Measured values from ChEMBL document CHEMBL3988442, “University of Dundee, Small-Polar-MMV Screening Library” (2021).
# The campaign covered roughly 48,000 compounds. About 13,000 (27%) showed an effect of 50% or more. Some of the results follow.
# System: Wolbachia pipientis
# Assay: Anti-Wolbachia Cell-Based Screen
# Type: functional
# Parameters: scale not given: in the data most compounds retested in dose-response had high values
# Conditions: 5 µM
row,SMILES,Percent Effect
1,Cc1cc(CNC(=O)N2CCc3ccccc32)on1,8.57%
2,CCn1cnnc1CNC(=O)N1CCN(c2cccs2)CC1,0.168%
3,CCOc1ccccc1C(=O)N1CCCC(c2nccn2CCOC)C1 (stereo not given),-0.2171%
4,CCN1CCC(N[C@@H]2CC[C@@H]2NC(=O)Cc2csc(C)n2)CC1,2.853%
5,Clc1ccc(CN2CCC3(CC2)CC(c2cccnc2)=NO3)cc1,114.5%
6,O=C(NCCn1cnc(C2CCCC2)cc1=O)c1ccc(=O)[nH]n1,-1.303%
7,Cn1cnnc1C1CCCN(C(=O)NCCCn2cccn2)C1 (stereo not given),106.2%
8,CCN(CC1CCOC1)C(=O)CCc1nc(C(C)(C)C)no1 (stereo not given),-1.689%
9,O=C(c1ncoc1-c1ccco1)N1CCCN(c2nccs2)CC1,-20.95%
10,O=C(Nc1ccc(-c2csnn2)cc1)N1CCCC1,-14.17%
11,COCCN1CCC2(CCCN(C(=O)c3cnoc3C)C2)C1=O (stereo not given),5.935%
12,O=C(O)CC(O)(CC(=O)O)C(=O)O.c1cnc2[nH]nc(C3CCN(Cc4ccsc4)CC3)c2c1,113.3%
13,CC(=O)N[C@@H]1CN(S(=O)(=O)c2ccc(Cl)cc2)C[C@H]1O,155.9%
14,CC(NCc1ccccc1O)c1ccc(-n2ccnc2)cc1 (stereo not given),4.863%
15,CCN1CC(CN(C)Cc2nc(-c3cccc(C)c3)oc2C)CC1=O (stereo not given),105.1%
16,COc1ccc(NC(=O)Cn2nc(C)c(C)cc2=O)cc1Cl,-5.001%
17,Cl.NC(=O)COc1ccc(CNCc2ccc(F)cc2F)cc1,-6.385%
18,Cc1cnc2c(c1)N(C(=O)c1ccc(=O)n(C)c1)CCO2,10.48%
19,O=C(C1CCOC1)N1C[C@H]2CN(Cc3ccncc3)C(=O)[C@H]2C1.O=C(O)C(F)(F)F (stereo not given in full),94.79%
20,Cn1cccc1C(=O)N1CCc2ncnc(N3CCOCC3)c2CC1,-2.151%
21,CNc1ccc(CC2CCCN(C(=O)c3cncnc3C)C2)nn1 (stereo not given),-8.103%
22,CC(C)c1cc(C(=O)N2CCN(CC3CC3)[C@@H]3CS(=O)(=O)C[C@@H]32)no1,5.38%

row,SMILES,Percent Effect
1,CCOCC(O)CN1CCN(C(=O)c2ccc(OC)cc2F)CC1 (stereo not given),5.863%
2,CCc1nc2ccccc2c(=O)n1CC1(O)CCN(CC(=O)OC)CC1,94.95%
3,Cn1cc(N2CCN(c3ccc(C#N)cc3F)CC2=O)cn1,-27.57%
4,CCn1cc(S(=O)(=O)NC2CCCN(CCCc3ccccc3)C2)cn1 (stereo not given),-6.071%
5,CCC(C)NC(=O)Cc1c(C)nc2c(c1C)c(=O)[nH]n2C (stereo not given),-5.261%
6,CC(C)NS(=O)(=O)c1cc(C(=O)O)cc(-c2ccccc2CN(C)C)c1,9.283%
7,COc1ccccc1C1(O)CCCN(C(=O)c2csc(C(C)=O)c2)C1 (stereo not given),80.49%
8,c1c(CN2CCOCC2)nc2n1CCN(CC1CC1)C2,101.8%
9,O=S(=O)(NC1=NCN(CCc2cccs2)CN1)c1ccc(F)cc1,4.244%
10,C=C(C)CN(CC)S(=O)(=O)c1ccccc1C#N,-2.977%
11,CC(C)NC(=O)NC[C@H]1OC[C@@H](NCc2ccccc2O)[C@@H]1O,1.072%
12,CN(Cc1cccs1)C(=O)CN1CCCCC1Cn1cncn1 (stereo not given),-8.193%
13,CCc1ncc2c(n1)CN(Cc1nc(-c3ccsc3)oc1C)CC2,1.537%
14,Cc1ncc(C(=O)N2CCCC(n3cccn3)C2)s1 (stereo not given),111.9%
15,CN(CCCc1cnn(C)c1)C(=O)Nc1cccc2[nH]nnc12,-5.738%
16,COCC(=O)N1CCC(c2nccnc2Oc2cccnc2C)CC1,0.288%
17,O=C(Cc1cccs1)NCc1ccnc(OC2CCOCC2)c1,-13.9%
18,Cc1cc(C)n(CC2CN(Cc3noc(C)n3)CCO2)n1 (stereo not given),98.99%
19,CCN(C)c1ncnc2c1CCN(C(=O)[C@H]1CCCO1)CC2,4.637%
20,O=C(Nc1ccccn1)c1nc(N2CCCC2)ncc1Cl,-4.003%
21,CN(C)CC1CSCCCN1S(=O)(=O)Cc1cccc(F)c1 (stereo not given),24.8%
22,CCOCC1CN(C(=O)Cc2cccs2)Cc2ccnn2C1 (stereo not given),-16.86%

row,SMILES,Percent Effect
1,Cn1cc(C2=NOC(C(=O)NC3(c4ccccc4F)CCCC3)C2)cn1 (stereo not given),111.1%
2,COCCn1cc(NCc2cn(C)nc2-c2ccncc2)cn1,0.5012%
3,CC(Nc1ccc(N2C(=O)CCCC2=O)cc1)c1ccc(C#N)cc1 (stereo not given),-5.853%
4,Cc1ccsc1C(=O)N1CCC(Nc2cccnc2)CC1,82.28%
5,Cc1nnc(N2C[C@@H](Oc3ccccn3)[C@H]3OCCC[C@H]32)s1.O=C(O)C(F)(F)F.O=C(O)C(F)(F)F,-5.034%
6,COc1ccc(OC)c(-n2c(COC(C)C)n[nH]c2=O)c1,-3.997%
7,O=c1[nH]c(C2CCOC2)nc2ccc(Br)cc12 (stereo not given),-44.09%
8,CCNc1cc2c(nn1)CCN(C(=O)C1COc3ccccc3C1)C2 (stereo not given),3.402%
9,COCCN1C[C@@H](C)[C@@]2(COCCN(C(=O)c3cnc(C)cn3)C2)C1.O=C(O)C(F)(F)F,-26.1%
10,CCCC1(CO)CCCN(Cc2ncccn2)C1 (stereo not given),-3.233%
11,CC(C)Cc1ccc(S(=O)(=O)NCCCN2CCNC(=O)C2)cc1,7.437%
12,CCc1nnc(CN2CCCC2Cn2cc(C)cn2)o1 (stereo not given),107.1%
13,Cc1ccc(-n2nnc(C(=O)NC(C)C)c2C2CC2)cc1,124.2%
14,Cc1nnc(NC(=O)NCCCN2CCC(C(N)=O)CC2)s1,105%
15,COc1ncccc1C(=O)N1CCC(c2nc3c(C)cccc3[nH]2)CC1,-11.64%
16,O=C(NCc1nc2ccccc2[nH]1)c1cnn2c1OCCC2,8.573%
17,COc1ccc(Cl)cc1CN(C)CC(=O)/N=c1\cc[nH]n1C(C)C1CC1 (stereo not given),-13.95%
18,COCC1CC2(CCN(Cc3nccs3)CC2)CN1Cc1ccccn1.O=C(O)C(F)(F)F.O=C(O)C(F)(F)F.O=C(O)C(F)(F)F (stereo not given),106.7%
19,CNC(=O)[C@H]1C[C@H]2OCC[C@H]2N(Cc2ccc(F)cc2)C1.O=C(O)C(F)(F)F,-9.122%
20,COC[C@]12COC[C@H]1CN(S(=O)(=O)c1cccnc1)C2,6.326%
21,CC(c1cccc(-c2ncccc2F)c1)N(C)C (stereo not given),118.4%
